# This excerpt belongs to a sample that is enriched for hits.
# RXFP1 ag = agonists of human relaxin receptor RXFP1 | Q9HBX9 | HEK293T-RXFP1 cAMP TR-FRET, 30 min; response scale: percent of porcine relaxin response, buffer zero | Potency, µM (top dose mostly 57.5 µM), inactives show top-dose activation, usual class: activators | 370,000 tested, 0.3% active | AID 2676; further: potency means the concentration at half of the fitted maximal effect; on the % scale 0 is the no-effect control and ±100 the full control effect; nearly all actives have a fitted effect of over 60% in size
#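 HEK293T cells stably expressing RXFP1 were pretreated with the PDE4 inhibitor Ro 20174, exposed to compounds for 30 min at 37C, lysed, and cAMP was read by TR-FRET. Data normalized to buffer (basal) and 29 nM porcine relaxin (100%).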
# TCR act = T cell receptor activation. Potency, µM (series often up to 9.22 µM), for inactives: top-dose activation of IL-2 secretion, hits mostly activators. 330,000 tested, under 10 active. primary human leukocytes, anti-CD3, IL-2 HTRF, 48 h; further: % of control where 0% means no effect
#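 TCR engagement came from a-CD3 beads alone, with compounds added to primary human leukocytes for 48 hr. Secreted IL-2 bridged europium cryptate- and d2-labelled anti-IL-2 antibodies, giving FRET emission at 665nm after 320nm excitation.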
# TSHR antag = antagonists of human thyroid stimulating hormone receptor; activity change, negative = inhibition, % at 11.5 µM; 330,000 tested, 0.2% active; P16473; AID 504810; TSHR-expressing cells, TSH-stimulated cAMP HTRF, 2 h; hits give low values;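 active means activity change below a set negative limit, meaning inhibition stronger than a set level, cut at about -70% in these data; inconclusive means activity change between two set negative limits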; further: on the % scale 0 is the no-effect control and ±100 the full control effect
# Target sequence (P16473 whole entry, looked up): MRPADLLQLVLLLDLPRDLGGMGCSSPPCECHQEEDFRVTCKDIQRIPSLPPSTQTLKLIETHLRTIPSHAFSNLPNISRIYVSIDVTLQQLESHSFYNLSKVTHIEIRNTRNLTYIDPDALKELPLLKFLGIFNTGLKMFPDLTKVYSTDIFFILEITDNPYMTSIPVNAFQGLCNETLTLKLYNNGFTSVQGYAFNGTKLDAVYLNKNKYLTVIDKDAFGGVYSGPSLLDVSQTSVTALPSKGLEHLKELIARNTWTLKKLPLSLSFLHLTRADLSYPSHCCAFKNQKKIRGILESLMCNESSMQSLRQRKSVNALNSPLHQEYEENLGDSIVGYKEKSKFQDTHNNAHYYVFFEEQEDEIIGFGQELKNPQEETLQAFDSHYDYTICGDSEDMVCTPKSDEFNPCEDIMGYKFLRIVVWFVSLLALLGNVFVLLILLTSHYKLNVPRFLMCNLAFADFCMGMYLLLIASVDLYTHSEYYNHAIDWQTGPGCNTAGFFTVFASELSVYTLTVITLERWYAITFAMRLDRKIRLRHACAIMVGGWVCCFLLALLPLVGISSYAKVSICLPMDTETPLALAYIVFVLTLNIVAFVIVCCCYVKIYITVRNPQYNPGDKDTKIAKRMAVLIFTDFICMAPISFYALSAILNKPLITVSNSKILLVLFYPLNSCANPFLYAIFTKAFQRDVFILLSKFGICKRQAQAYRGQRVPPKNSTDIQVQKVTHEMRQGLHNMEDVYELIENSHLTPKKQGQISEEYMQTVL
#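 Freshly harvested TSHR cells receive pin-tooled compound, then EC80 TSH at 4nM final. After 2 hours at 37 deg C, antibody in lysis buffer and cAMP-d2 are added; 30 minutes at ambient temperature precede the HTRF read.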
# PTHR1 agonist = activates the human parathyroid hormone receptor PTHR1; HEK293 GP2 PTHR1 cells, GloSensor cAMP luminescence, 1 h; 410,000 tested, 0.075% active; AID 743266; Q03431; Potency, µM (titrated, usually from 115 µM), for the others: top-dose activation, usual class: activators; further: potency means the concentration at half of the fitted maximal effect; nearly all actives have a fitted effect of over 55% in size
#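 HEK-293-derived GP2 cells expressing PTHR1 and a GloSensor cAMP reporter, 3,000/well, plated overnight, given luciferin plus IBMX (each 0.5 mM as added) for 1 h at 37 °C, then compound for 1 h at 37 °C. Luminescence was read after 15 min at room temperature.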
# NPSR antag = antagonists of human neuropeptide S receptor cAMP signaling; AID 1461; Potency, µM (highest dose often 38.3 µM), for inactives: top-dose activity change, negative = inhibition, most hits filed as inhibitors; CHO-NPSR cells, cAMP TR-FRET, antagonist mode; Q6W5P4; 220,000 tested, 1% active; further: potency means the concentration at half of the fitted maximal effect; on the % scale 0 is the no-effect control and ±100 the full control effect; nearly all actives have a fitted effect of over 50% in size
# RXFP1 antagonist = blocks the human relaxin receptor RXFP1. Q9HBX9. HEK293-RXFP1, relaxin-stimulated cAMP HTRF, 30 min; hits give low values. activity change, negative = inhibition, % at 57.5 µM. 350,000 tested, 0.59% active. AID 1259400;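 active means activity change of -60% or lower, but not beyond a set lower limit; inconclusive means change between -60% and -40%, or beyond the set limit; inactive means change above -40%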; further: on the % scale 0 is the no-effect control and ±100 the full control effect
# * marks the source's active call; other numbers are inactive results; i = inactive; ? = inconclusive; . = not tested or not shown; ! = not active in a repeat; [ ] = remark or other dose. Unless noted, the call rests on the fitted dose curve; in most records, active means well fitted curve in the direction sought with a large enough effect; inconclusive means small, poorly fitted or top-dose-only effect, or another doubt; inactive means no such curve, though single readings can be large; an effect the other way counts as inactive or inconclusive.
SMILES,RXFP1 ag,TCR act,TSHR antag,PTHR1 agonist,NPSR antag,RXFP1 antagonist
CN(C)S(=O)(=O)c1ccc(-c2csc(N/N=C/c3ccc(O)cc3)n2)cc1,-1%,-1%,-27,-34%,13µM*,?
CC(C)(C)c1ccc(C(=O)Nc2onc3c2CCCC3)cc1,-1%,.,.,-7%,.,-60*
Cc1ccc(C(=O)Nc2nc(-c3ccccn3)cs2)s1,-1%,6%,0,-21%,.,4
OC(CNCc1ccc(-c2ccccc2)cc1)c1ccccc1 (centres undefined),2%,2%,2,i,-20%,-61*
CCS(=O)(=O)c1ncc(Cl)c(C(=O)Nc2c(C(=O)c3ccc(C)cc3)oc3ccccc23)n1,-1%,.,.,i,.,.
COC(=O)c1cc(-c2ccc(Br)cc2)n[nH]1,2%,-17%,-2,-9%[57.5 µM],0%[46.1 µM],0
CC(C)Cn1c(=O)c2ccccc2n2c(CCC(=O)Nc3ccc(F)cc3)nnc12,-1%,.,.,i,.,-4
CCc1sc(C(=O)Nc2ccc(N3CCOCC3)cc2)cc1C,.,2%,18,i,.,-8
Cc1cc(OC(C)C(=O)N(Cc2ccco2)Cc2ccco2)cc(C)c1Cl (centres undefined),0%,.,.,-24%,.,-88*
O=C(O)c1c(O)c(-c2ccccc2)nc2ccccc12,.,.,.,.,.,-17
COc1ccc(Cl)cc1NC(=O)c1c(NCc2cccnc2)sc2c1CCCC2,2%,.,.,-3%,.,-22
CCn1cc(C(=O)NCc2cccc(F)c2)c(=O)c2cc(F)c(N3CCN(C(=O)c4ccco4)CC3)cc21,0%,1%,-10,-39%[57.5 µM],10µM*,-12
CCc1ccc(NC(=O)CSc2nc(-c3ccccc3)no2)cc1,0%,.,.,i,.,-10
Cc1ccc(CN(Cc2ccco2)c2cnc(S(C)(=O)=O)nc2C(=O)Nc2ccccc2Br)o1,-1%,.,.,i,.,-12
O=C(Cn1ncc(Cl)c(Cl)c1=O)N1CCN(S(=O)(=O)c2ccc3ccccc3c2)CC1,3%,5%[46.1 µM],-79*,-38%,13µM*,-21
COc1cc(/C=N/NC(=Nc2ccc(C)cc2)c2nc3ccccc3s2)ccc1O,-1%,2%,12,-10%[57.5 µM],10µM*,-24
Cc1cccc(N(C)C(=S)Oc2ccc3ccccc3c2)c1,2%,5%,-9,-7%,-52%,-71*
Cc1n[nH]c(C)c1N1C(=O)c2cccc3c(N4CCCCCC4)ccc(c23)C1=O,4%,-3%,-11,?,-29%[46.1 µM],-65*
O=C(O)c1cc(O)c2c(c1)[C@@H]([C@H]1c3cc(C(=O)O)cc(O)c3C(=O)c3c(O[C@@H]4O[C@H](CO)[C@@H](O)[C@H](O)[C@H]4O)cccc31)c1cccc(O[C@@H]3O[C@H](CO)[C@@H](O)[C@H](O)[C@H]3O)c1C2=O,.,3%,-79*,-87%,.,.
CCCCC(=O)C1=C(N2CCCC2)CC(C)(C)CC1=O,.,4%,.,i,.,-62*
Cc1nnsc1S(=O)c1ccc(Cl)c(Cl)c1 (centres undefined),1%,-15%,-3,-12%,.,6
CCCCn1c(/N=C/c2ccccc2NS(=O)(=O)c2ccc(C)cc2)nc2ccccc21,-1%,-8%[46.1 µM],-42,i,-11%,.
Cc1cccc(NC(=O)Nc2ccc(Oc3c(F)c(F)c(F)c(F)c3F)cc2)c1,-2%,12%,-11,-1%[57.5 µM],-8%[46.1 µM],-9
COc1ccc(-c2cc(-c3ccc(Cl)cc3)c(C#N)c(SCC(=O)O)n2)cc1,7%,3%,-72*,-59%,.,-1
CCN(CCCNC(=O)C1c2ccccc2C(=O)N(CCOC)C1c1ccc(F)cc1)Cc1ccccc1 (centres undefined),-1%,-28%,-2,-10%,10µM*,16
SMILES,RXFP1 ag,TCR act,TSHR antag,PTHR1 agonist,NPSR antag,RXFP1 antagonist
O=C(CC1C(=O)N(c2ccccc2)C(=S)N1c1ccccc1)c1ccc(Br)cc1 (centres undefined),1%,1%[46.1 µM],3,i,-15%,-73*
CC(C(=O)NCC1CCCCC1)N(C)Cc1ccc(Br)cc1 (centres undefined),-2%,3%,-3,-4%,.,-12
COc1ccc(C2C(C(=O)c3ccco3)=C(O)C(=O)N2Cc2cccnc2)cc1OC (centres undefined),2%,-3%,31,-9%[57.5 µM],8%[46.1 µM],3
COc1ccc(NC(=O)/C(Cl)=C(/Cl)S(=O)Cc2ccccc2Cl)cn1 (centres undefined),0%,-2%,?,-54%,5µM*,-118*
Cc1nc(C)c(-c2csc(Nc3ccc(N)cc3)n2)s1,4%,0%,-6,-36%,.,-2
Cc1ccc(Nc2nc(Cl)nc(NC(C)(C)C)n2)cc1,0%,.,-5,-32%,.,-71*
Brc1ccc(-c2ccc(CNCCSc3nnnn3-c3ccccc3)o2)cc1,14µM*,.,.,-16%,.,6
O=C(COC(=O)C1CCN(S(=O)(=O)c2ccc(Cl)c(C(F)(F)F)c2)CC1)NCc1ccco1,0%,-15%,9,i,.,-16
COc1ccccc1CCC(=O)NC1CCCN(c2ccc(C(F)(F)F)cn2)C1 (centres undefined),0%,5%,-7,0%,.,-99*
CCOC(=O)C(=O)N(Nc1ccc(C)cc1)c1ccc(C)cc1,4%,0%,18,-15%,24%,-68*
CCc1ccccc1NC(=O)CSc1nc2c(c(-c3ccco3)c1C#N)CCCC2,?,-6%,-43,-46%[57.5 µM],?,-10
CC(=O)N1CCOc2ccc(S(=O)(=O)NCCc3ccc(C)cc3)cc21,-1%,-8%,17,-10%,.,-35
O=C(CSC1=Nc2ccccc2C2=NC(CCC(=O)NC3CCCCC3)C(=O)N12)Nc1cccc(Cl)c1 (centres undefined),17%,.,.,-70%,.,-16
O=c1oc2cc(O)c(Cl)cc2c2ccccc12,11µM*,-1%[46.1 µM],87,i,7.9µM*,43
CCOC(=O)N1CCN(S(=O)(=O)c2c(C)nc3scc(C)n3c2=O)CC1,14µM*,0%,17,i,.,18
CC(C)CCC(O)(c1ccccc1)C(CN1CCOCC1)c1ccccc1 (centres undefined),-1%,6%,-7,-23%,.,-80*
COc1ccc(CCNC(=O)c2nc(-c3ccc(Cl)cc3)n3c2CCCCC3)c(OC)c1,0%,.,.,-11%,.,-12
Cc1ccc(CNC(=O)C2CCN(S(=O)(=O)c3c(C)noc3/C=C/N(C)C)CC2)cc1,0%,3%,-14,5%,.,-64*
Cc1ccc(NS(=O)(=O)c2cc(NC(=O)c3ccc4c(c3)NC(=O)CS4)ccc2C)c(C)c1,-1%,-8%,-33,-37%,-26%,-63*
Cc1ccc(NC(=O)Cn2nnc(-c3nc(-c4ccncc4)no3)c2N)cc1,-1%,.,.,-12%,.,-2

# Compound activity deposited in PubChem by National Center for Advancing Translational Sciences (NCATS).
